# From publication PMC4336329 (PLoS ONE, 2015)
# Among all 310,000 compounds or so, about 14,000 (4.5%) showed an effect of 50% or more. The effect is printed as a negative number. The entries come from a sample that favours strong results as a whole.
# Biological target: human ether-à-go-go-related gene (hERG) potassium channel (human, UniProt Q12809)
# Assay: primary screen, population patch clamp on CHO cells stably expressing hERG; higher = less effect of the substance
# 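Also: peak tail current of the secondary pulse compared with the same well before compound.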
# human ether-à-go-go-related gene (hERG) potassium channel, sequence (Q12809 whole entry, looked up): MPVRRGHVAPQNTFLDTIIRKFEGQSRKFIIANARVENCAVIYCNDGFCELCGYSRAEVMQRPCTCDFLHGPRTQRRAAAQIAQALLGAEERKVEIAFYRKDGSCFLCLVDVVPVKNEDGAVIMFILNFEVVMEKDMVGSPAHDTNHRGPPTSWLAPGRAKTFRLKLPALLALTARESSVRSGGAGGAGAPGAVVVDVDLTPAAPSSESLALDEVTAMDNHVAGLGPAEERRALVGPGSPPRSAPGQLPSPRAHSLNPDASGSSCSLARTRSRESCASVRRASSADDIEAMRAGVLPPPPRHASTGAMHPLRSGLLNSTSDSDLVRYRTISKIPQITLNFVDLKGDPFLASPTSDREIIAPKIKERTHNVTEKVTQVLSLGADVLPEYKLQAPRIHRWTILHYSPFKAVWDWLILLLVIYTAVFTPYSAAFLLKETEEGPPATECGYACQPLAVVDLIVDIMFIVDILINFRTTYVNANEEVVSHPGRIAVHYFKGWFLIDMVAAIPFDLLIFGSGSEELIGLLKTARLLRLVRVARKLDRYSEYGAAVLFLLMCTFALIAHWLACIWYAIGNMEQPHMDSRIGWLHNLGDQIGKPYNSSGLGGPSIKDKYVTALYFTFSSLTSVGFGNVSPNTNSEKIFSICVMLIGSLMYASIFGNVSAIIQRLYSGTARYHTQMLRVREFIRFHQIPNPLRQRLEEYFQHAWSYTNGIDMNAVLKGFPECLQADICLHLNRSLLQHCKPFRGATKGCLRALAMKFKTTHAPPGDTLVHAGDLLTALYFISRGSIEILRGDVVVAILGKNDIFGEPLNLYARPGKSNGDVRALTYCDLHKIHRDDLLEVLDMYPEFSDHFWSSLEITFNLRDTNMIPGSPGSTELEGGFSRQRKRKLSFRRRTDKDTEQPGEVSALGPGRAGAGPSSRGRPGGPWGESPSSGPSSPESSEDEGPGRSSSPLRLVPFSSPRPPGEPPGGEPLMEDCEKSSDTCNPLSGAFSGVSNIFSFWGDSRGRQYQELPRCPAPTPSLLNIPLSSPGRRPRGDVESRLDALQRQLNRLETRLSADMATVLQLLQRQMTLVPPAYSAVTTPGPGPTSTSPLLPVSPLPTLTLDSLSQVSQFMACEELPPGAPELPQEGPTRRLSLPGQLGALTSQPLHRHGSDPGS
row,Structure (SMILES),"hERG current change (%, negative = inhibition) at 10uM"
1,CCOc1ccc(CN(C)CC(=O)Nc2cc(C)c(C)cc2[N+](=O)[O-])cc1.CN(C)C=O,9.36%
2,COc1cc(CN2CCN(CC3CC3)CC2CCO)cc(OC)c1 (centres unmarked),2.79%
3,O=C(NCc1ccc(Cl)cc1)C1CCN(C(=O)c2ccco2)CC1,-41.4%
4,COc1cc(OC)c2c(-c3ccccc3)cc(=O)oc2c1C(CCN1CCCC(C)C1)c1ccc(N(C)C)cc1 (centres unmarked),-30%
5,O=C(Nc1ccccc1SCC1CSc2nc3ccccc3c(=O)n21)c1ccccc1 (centres unmarked),-67.7%
6,COc1ccc(NC(C)=O)cc1NC(=O)CN1CCN(c2ccccn2)CC1,10.3%
7,O=C(Cc1ccc(F)cc1)Nc1nnc(SCC(=O)NC2CCCC2)s1,1.56%
8,CCOc1ccc(NC(=O)CN(C)C(=O)c2cc([N+](=O)[O-])ccc2N2CCCCC2)cc1OCC,-43.9%
9,CC[n+]1c(/C=C/Nc2ccccc2)sc2ccccc21.[I-],-72.2%
10,O=C1CC(=O)N(CCc2ccc(F)cc2)C(=O)N1,9.33%
11,CSc1ccc(CNCC(O)c2ccccc2)cc1.Cl (centres unmarked),-55%
12,CC1C(=O)N2CCCc3cc(S(=O)(=O)N4CCC(C(N)=O)CC4)cc1c32 (centres unmarked),7.24%
13,COc1ccc(-c2csc(NC(=O)Cc3ccccc3F)n2)cc1OC,2.29%
14,Cc1cccc(-n2nnc(C(=O)NCc3ccco3)c2N)c1,-10.2%
15,CCN(C(=O)COc1ncnc2sccc12)c1ccccc1,63.8%
16,Cl.Oc1cccc(C(O)CNCc2ccc(-c3ccccc3)cc2)c1 (centres unmarked),-66%
17,CCOc1ccc(C(=O)CN2CCN(S(=O)(=O)c3ccc(Cl)cc3)CC2)cc1,-40.2%
18,COc1ccccc1NC(=O)c1ccc(Cl)c(S(=O)(=O)NCc2ccco2)c1,-37.7%
19,COc1ccc(C2C(C#N)=C(N)Oc3c2c(-c2ccccc2)nn3-c2ccccc2)c(OC)c1OC (centres unmarked),-1.15%
20,CN(CC1CCCN(CCc2ccc(F)cc2)C1)C(=O)CCC(F)(F)F (centres unmarked),-63%
21,O=C(CN1C(=O)c2ccccc2C1=O)N1CCN(C2c3ccccc3-c3ccccc32)CC1,-23.1%
22,N#Cc1ccccc1OCC(=O)Nc1ccc2c(c1)OCCCO2,3.08%

row,Structure (SMILES),"hERG current change (%, negative = inhibition) at 10uM"
1,O=C(CCC(=O)N1CCN(c2cccc(Cl)c2)CC1)c1cccs1,-56.8%
2,CCOc1ccc(S(=O)(=O)N2CCOCC2)cc1NC(=O)CSCC(=O)Nc1cccc(C)c1,-11.4%
3,CC(=O)n1cc(/C=N/NC(N)=S)c2ccccc21,-18.4%
4,CCOc1ccccc1N1CCN(Cc2cc3c(cc2[N+](=O)[O-])OCO3)CC1,-20.6%
5,CCN1CCN(c2ccc(S(=O)(=O)N3CCOCC3)cc2NC(=O)/C=C/c2ccc(OC)c(OC)c2)CC1,10.4%
6,CC(=C/c1ccco1)/C=N/NC(=O)Cc1cccn1C,-6.63%
7,Cl.ClCCN1CCN(c2ccnc3cc(Cl)ccc23)CC1,-20.8%
8,CC1CCN(C(=O)C(Cc2ccccc2)NS(=O)(=O)c2ccc3c(c2)oc(=O)n3C)CC1 (centres unmarked),-2.38%
9,Cc1nn(C)cc1[C@@H]1C[C@H]2CN(Cc3cccc(Cl)c3)C(=O)[C@]23CCCN13,-36.8%
10,CCN(Cc1nc(-c2cccc(Cl)c2)no1)CC1CCCO1 (centres unmarked),1.7%
11,Cc1nc2ncnn2c(N2CCCC(C(=O)Nc3ccc4c(c3)CCC4)C2)c1C (centres unmarked),-53%
12,O=C1CCN(CCc2ccccc2)CCN1CCSc1ccccc1,-76.4%
13,CCCCCC(=O)N1CC2(CC(c3cccc(NC(=O)COc4ccc(Cl)cc4)c3)=NO2)C[C@@H]1C(N)=O (some centres unmarked),-77%
14,O=c1c2c(nc3nc(NCc4ccc(Cl)cc4)[nH]n13)CCC2,23.2%
15,CC(C)CN(C(=O)COC(=O)Cc1ccc(Cl)cc1)c1c(N)n(Cc2ccccc2)c(=O)[nH]c1=O,5.02%
16,CCc1ccc(OCC(=O)N/N=C(\C)c2ccc3c(c2)OCCO3)cc1,-21.5%
17,O=C(CCc1ccccc1)Nc1cc(NC(=O)CCc2ccccc2)cc(C(=O)O)c1,-22%
18,O=C(c1ccc(Cn2c(=O)[nH]c3ccsc3c2=O)cc1)N1CCN(c2ccccc2)CC1,7.23%
19,COc1cc(NC(=O)CSc2nc(=O)n(CCCN3CCOCC3)c3c2CCC3)cc(OC)c1,-34.9%
20,COc1cc(OC)c2c(-c3ccccc3)cc(=O)oc2c1C(CC(=O)N1CCOCC1)c1ccc2c(c1)OCO2 (centres unmarked),1.51%
21,CCOc1ccccc1NC(=O)[C@@H](NC(=O)c1ccccc1F)C(C)C,-6.35%
22,Cc1cccn2c(=O)c3cc(C(=O)NC4CCCCC4)c(=N)n(CCN4CCOCC4)c3nc12,-87%

row,Structure (SMILES),"hERG current change (%, negative = inhibition) at 10uM"
1,COc1ccc(CN(C)CC(=O)Nc2ccc(SC(F)F)cc2)cc1OC,-76.2%
2,COc1ccc(-n2c(SC(C)C(=O)N3CCOCC3)nc3ccccc3c2=O)cc1 (centres unmarked),6.84%
3,O=C(CN1C(=O)COc2ccc(S(=O)(=O)N3CCCC3)cc21)N1CCCC1,9.85%
4,Cc1cccc(C)c1NC(=O)CSc1nnnn1C,-1.61%
5,Nc1c(S(=O)(=O)c2cc(Cl)ccc2Cl)c2nc3ccccc3nc2n1CCN1CCOCC1,-15.3%
6,S=C(Nc1ccc(Cl)cc1)NC1CCN(Cc2ccccc2)CC1,-39.9%
7,COc1ccc(N2CCN(C(c3ccc4ncccc4c3)c3nnnn3C(C)(C)C)CC2)cc1 (centres unmarked),-52.1%
8,COc1ccc([C@@H]2CC(=O)c3c(O)cc(O)cc3O2)cc1O,5.19%
9,CCc1ccc(/C=c2\s/c(=C\C(=O)C(C)(C)C)[nH]c2=O)cc1,15.2%
10,COc1ccc(CNC(=O)CN(Cc2ccc(C)cc2)C(=O)c2csnn2)cc1,-36.1%
11,O=C(CSc1nnc(-c2cccnc2)n1Cc1ccco1)c1ccc(Cl)c(Cl)c1,-45.2%
12,Cc1nn(C)c(C)c1S(=O)(=O)N(CC(=O)Nc1ccccn1)c1ccc(C(C)C)cc1,-7.4%
13,Cc1cc(Cn2ccnc2)c(C)c([N+](=O)[O-])c1Cn1ccnc1,-7.19%
14,COc1cccc(NCc2ccc([N+](=O)[O-])s2)c1,-51%
15,CCc1cc(=O)oc2c(C)c(O)c(CN3CCCCC3)cc12,-0.833%
16,CCOC(=O)/C(C#N)=C/c1ccc(OC(=O)c2ccccn2)cc1,-5.99%
17,CC(=O)Oc1cc2c(C(=O)NCCCN3CCOCC3)c(C)oc2c2ccccc12,-18.2%
18,C/C(=N/OC(=O)c1c(-c2ccccc2Cl)noc1C)c1cnccn1,-7.04%
19,COc1cccc(N2CCN(C(=O)c3ccc(-c4ccccc4)cc3)CC2)c1,-49.5%
20,O=[N+]([O-])c1ccc(N2CCNCC2)cc1NCc1ccco1,-28.2%
21,CCOc1ncccc1C(=O)N(CC)CC(=O)NCc1ccc(F)cc1,7.12%
22,CN1CCN(CCCN(Cc2cccs2)C(=S)Nc2ccc(Cl)cc2)CC1,-71.8%

row,Structure (SMILES),"hERG current change (%, negative = inhibition) at 10uM"
1,Fc1ccc(C(c2nnnn2Cc2cccs2)N2CCN(C3CCCCC3)CC2)cc1 (centres unmarked),-60.3%
2,COc1ccccc1COCC(O)CNCCc1ccc(C(F)(F)F)cc1.O=C(O)C(=O)O (centres unmarked),-56.5%
3,Cc1ncc(CN2CCC(C(=O)Nc3cccc(-c4cscn4)c3)CC2)cn1,-11.9%
4,CCNS(=O)(=O)c1ccc(CCC(=O)NCc2ccccc2)cc1,-19.6%
5,COc1c(O)ccc(/C=N/NC(=O)c2ccc3c(c2)OCCO3)c1[N+](=O)[O-],7.36%
6,O=c1c2cc(NC(=S)NCCN3CCCCCC3)ccc2nc2n1CCCCC2,-1.38%
7,COc1ccc(CNC(=O)C23CN(Cc4ccccc4)CC2C(c2ccc([N+](=O)[O-])cc2)=NO3)cc1 (centres unmarked),-40.5%
8,Cc1ccc(S(=O)(=O)N(C)Cc2cc3ccccc3[nH]c2=O)cc1,-15.7%
9,COc1ccc(C(=O)NC2CCN(Cc3c(F)cccc3Cl)CC2)cc1OC,-1.46%
10,O=C1CC(c2ccccc2)SC(N(c2ccccc2)c2ccccc2)=N1 (centres unmarked),-0.167%
11,COc1ccc(-c2csc(-c3ccccc3)n2)c(OC)c1,29.1%
12,NC(N)=N/N=C/c1ccc(N(c2ccccc2)c2ccccc2)cc1.O=[N+]([O-])O,-50.8%
13,N#Cc1ccc(OCC(O)CN2CCN(C(c3ccccc3)c3ccccc3)CC2)cc1 (centres unmarked),-72.1%
14,CCSC(=S)c1c(C)[nH]n(-c2ccccc2)c1=O,12.9%
15,COc1cccc(CC2(CO)CCCN(Cc3cn[nH]c3-c3cc(C)ccc3C)C2)c1 (centres unmarked),-59.2%
16,COc1ccc2cc(C(C)C(=O)N3CCC(C(N)=O)CC3)ccc2c1 (centres unmarked),17.1%
17,O=C1OCCN1C(=O)[C@H]1[C@H](c2ccc(Cl)cc2)C(c2cccc(Cl)c2)=NN1c1ccccc1,14%
18,CC1CCC(C(C)C)C(OC(=O)COC(=O)c2ccc(N)cc2)C1 (centres unmarked),6.47%
19,CC(C)(O)C#Cc1ccc(CN2CCN(CCc3ccccc3)C(CCO)C2)s1 (centres unmarked),-30.7%
20,N#Cc1c(N)nc2c(c1N)CC(CO)O2 (centres unmarked),22.6%
